Among the data in paper PMC7862700, “An all-to-all approach to the identification of sequence-specific readers for epigenetic DNA modifications on cytosine” are binding signal values, retold here.

What all share (assay): DAPPL (digital affinity profiling via proximity ligation, sequencing); 10 mM Tris-HCl pH 7.5, 50 mM NaCl, 1 mM DTT, 4% glycerol, room temperature, 30 min; GST-TFs on glutathione beads, 16-mer random dsDNA library, 0.1% formaldehyde crosslink after washing; high values mean tight binding
In one assay the target is T1, FLI1 (Homo sapiens, UniProt Q01543 1-452).
T1 sequence: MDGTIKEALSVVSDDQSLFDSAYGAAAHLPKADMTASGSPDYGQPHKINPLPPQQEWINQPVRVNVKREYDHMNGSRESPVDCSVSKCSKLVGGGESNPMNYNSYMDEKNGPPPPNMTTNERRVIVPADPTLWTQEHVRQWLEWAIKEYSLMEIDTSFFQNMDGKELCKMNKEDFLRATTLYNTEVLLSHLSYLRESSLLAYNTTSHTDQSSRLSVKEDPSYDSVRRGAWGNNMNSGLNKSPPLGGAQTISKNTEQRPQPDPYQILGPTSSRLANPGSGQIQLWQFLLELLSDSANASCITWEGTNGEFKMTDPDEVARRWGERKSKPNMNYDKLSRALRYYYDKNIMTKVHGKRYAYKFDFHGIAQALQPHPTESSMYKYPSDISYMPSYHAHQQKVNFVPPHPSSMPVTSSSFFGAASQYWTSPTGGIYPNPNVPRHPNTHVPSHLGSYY
The settings on record: protein: recombinant; tags: N-terminal GST; dsDNA, one strand shown. In a few lines:
(§1)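 Beads coated with glutathione captured GST-fused human transcription factors that had been expressed in yeast, and the factors were then given DNA barcodes and pooled with a tag-only sample. The pools were incubated with 200 nmole of a random double-stranded 16-mer DNA library in Tris/NaCl/DTT/glycerol buffer for 30 min at room temperature, washed, crosslinked with 0.1% formaldehyde and proximity-ligated with BsaI/T4 ligase at 37 °C for 1 h. PCR amplification and Illumina NextSeq500 sequencing came last. Binding signal is each hexamer's read frequency for a factor divided by its frequency for the tag-only sample.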

The target in a further assay is T2, GABPA (Homo sapiens, UniProt Q06546 1-454).
T2 sequence: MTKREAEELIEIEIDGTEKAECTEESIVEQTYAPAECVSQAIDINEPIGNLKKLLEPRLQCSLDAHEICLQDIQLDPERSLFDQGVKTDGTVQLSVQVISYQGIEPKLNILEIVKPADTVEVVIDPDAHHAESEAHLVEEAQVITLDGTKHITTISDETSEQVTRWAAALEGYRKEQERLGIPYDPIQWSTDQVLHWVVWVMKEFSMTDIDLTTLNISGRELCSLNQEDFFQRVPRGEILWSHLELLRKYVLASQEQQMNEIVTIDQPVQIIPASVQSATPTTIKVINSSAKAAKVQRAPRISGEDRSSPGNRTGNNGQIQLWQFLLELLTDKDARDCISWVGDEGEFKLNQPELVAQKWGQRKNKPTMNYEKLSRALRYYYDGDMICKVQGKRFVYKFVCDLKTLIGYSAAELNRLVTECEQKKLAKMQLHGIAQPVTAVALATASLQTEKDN
The settings on record: protein: recombinant; tags: N-terminal GST; dsDNA, one strand shown. The gist of the method: as §1

A further assay concerns the target ELF1 (Homo sapiens, UniProt P32519 1-619). Particulars: protein: recombinant; tags: N-terminal GST; dsDNA, one strand shown. In a few lines: as §1
Another assay has as its target T3, EHF (Homo sapiens, UniProt Q9NZC4 1-300).
T3 sequence: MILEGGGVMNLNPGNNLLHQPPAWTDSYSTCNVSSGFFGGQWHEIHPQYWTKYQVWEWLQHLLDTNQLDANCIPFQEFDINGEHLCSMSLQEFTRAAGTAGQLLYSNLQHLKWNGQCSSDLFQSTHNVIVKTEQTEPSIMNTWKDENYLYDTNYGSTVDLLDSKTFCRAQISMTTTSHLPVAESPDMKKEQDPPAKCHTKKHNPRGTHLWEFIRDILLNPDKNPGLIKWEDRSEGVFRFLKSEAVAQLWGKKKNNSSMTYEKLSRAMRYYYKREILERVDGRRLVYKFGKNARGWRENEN
The settings on record: protein: recombinant; tags: N-terminal GST; dsDNA, one strand shown. The gist of the method: as §1

Another assay deals with SPI1 (Homo sapiens, UniProt P17947 1-270). The settings on record: protein: recombinant; tags: N-terminal GST; dsDNA, one strand shown. The gist of the method:
as §1

Another assay concerns the target SPIB (Homo sapiens, UniProt Q01892 1-262). Particulars: protein: recombinant; tags: N-terminal GST; dsDNA, one strand shown. In a few lines:
as §1

For another assay, the target named is T4, ELK3 (Homo sapiens, UniProt P41970 1-407).
T4 sequence: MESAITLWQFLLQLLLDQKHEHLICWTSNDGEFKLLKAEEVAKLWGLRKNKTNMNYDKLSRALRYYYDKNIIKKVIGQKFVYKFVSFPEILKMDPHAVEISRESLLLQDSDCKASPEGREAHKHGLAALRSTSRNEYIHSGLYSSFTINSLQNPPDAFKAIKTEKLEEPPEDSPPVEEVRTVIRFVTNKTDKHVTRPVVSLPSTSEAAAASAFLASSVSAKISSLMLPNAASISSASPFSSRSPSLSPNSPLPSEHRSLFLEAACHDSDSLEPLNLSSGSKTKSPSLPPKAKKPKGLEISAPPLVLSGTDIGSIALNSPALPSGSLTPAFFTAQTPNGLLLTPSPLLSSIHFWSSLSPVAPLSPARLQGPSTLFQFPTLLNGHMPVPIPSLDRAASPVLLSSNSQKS
Particulars: protein: recombinant; tags: N-terminal GST; dsDNA, one strand shown. In a few lines:
as §1

A further assay has as its target ETV5 (Homo sapiens, UniProt P41161 1-510). Particulars: protein: recombinant; tags: N-terminal GST; dsDNA, one strand shown. The gist of the method:
as §1

The target of another assay is HSF1 (Homo sapiens, UniProt Q00613 1-529). Particulars: protein: recombinant; tags: N-terminal GST; chain copies: 3; dsDNA, one strand shown. In a few lines:
as §1

A further assay addresses T5, SPIC (Homo sapiens, UniProt Q8N5J4 1-248).
T5 sequence: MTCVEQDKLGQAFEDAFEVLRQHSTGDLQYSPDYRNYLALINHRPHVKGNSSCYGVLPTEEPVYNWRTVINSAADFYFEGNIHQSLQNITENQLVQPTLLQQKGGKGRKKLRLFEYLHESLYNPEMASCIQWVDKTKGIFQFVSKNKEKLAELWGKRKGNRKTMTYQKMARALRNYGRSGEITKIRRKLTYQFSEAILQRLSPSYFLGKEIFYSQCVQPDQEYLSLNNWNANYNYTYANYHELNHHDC
Particulars: protein: recombinant; tags: N-terminal GST; dsDNA, one strand shown. In a few lines: as §1

For a further assay, the target named is ELF4 (Homo sapiens, UniProt Q99607 1-663). The settings on record: protein: recombinant; tags: N-terminal GST; dsDNA, one strand shown. The gist of the method: as §1
Sequence of ELF4 (Q99607 whole entry): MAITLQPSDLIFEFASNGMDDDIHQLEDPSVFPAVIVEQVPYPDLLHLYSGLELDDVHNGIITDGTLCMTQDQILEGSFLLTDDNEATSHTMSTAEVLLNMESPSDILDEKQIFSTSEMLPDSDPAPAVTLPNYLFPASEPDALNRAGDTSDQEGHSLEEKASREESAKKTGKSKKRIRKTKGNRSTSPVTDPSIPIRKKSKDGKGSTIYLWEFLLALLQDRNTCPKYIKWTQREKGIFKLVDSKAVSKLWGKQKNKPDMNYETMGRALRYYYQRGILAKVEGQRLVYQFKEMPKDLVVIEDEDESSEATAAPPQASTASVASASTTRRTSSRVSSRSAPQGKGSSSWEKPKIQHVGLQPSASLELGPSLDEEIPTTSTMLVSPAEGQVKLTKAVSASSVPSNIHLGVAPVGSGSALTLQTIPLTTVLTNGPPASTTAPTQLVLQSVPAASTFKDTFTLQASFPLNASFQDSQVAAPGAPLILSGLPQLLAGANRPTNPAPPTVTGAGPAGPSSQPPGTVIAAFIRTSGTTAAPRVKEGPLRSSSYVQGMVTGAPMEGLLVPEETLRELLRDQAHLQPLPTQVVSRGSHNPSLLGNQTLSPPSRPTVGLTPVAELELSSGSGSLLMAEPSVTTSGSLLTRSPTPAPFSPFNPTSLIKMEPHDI
A further assay deals with T6, ELK4 (Homo sapiens, UniProt P28324-2 1-405).
T6 sequence: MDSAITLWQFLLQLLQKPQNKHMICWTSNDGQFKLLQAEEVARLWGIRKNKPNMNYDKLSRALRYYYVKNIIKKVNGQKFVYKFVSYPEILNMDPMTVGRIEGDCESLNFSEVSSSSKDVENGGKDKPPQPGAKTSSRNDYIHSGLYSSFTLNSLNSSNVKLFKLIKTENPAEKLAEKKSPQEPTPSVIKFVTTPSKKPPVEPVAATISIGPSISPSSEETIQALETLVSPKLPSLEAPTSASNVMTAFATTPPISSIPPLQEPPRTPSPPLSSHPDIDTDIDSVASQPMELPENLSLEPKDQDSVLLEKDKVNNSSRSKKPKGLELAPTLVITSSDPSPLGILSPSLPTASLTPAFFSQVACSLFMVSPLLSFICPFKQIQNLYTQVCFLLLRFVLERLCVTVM
Particulars: protein: recombinant; tags: N-terminal GST; dsDNA, one strand shown. In a few lines:
as §1

In another assay the target is T7, ETV2 (Homo sapiens, UniProt O00321 1-342).
T7 sequence: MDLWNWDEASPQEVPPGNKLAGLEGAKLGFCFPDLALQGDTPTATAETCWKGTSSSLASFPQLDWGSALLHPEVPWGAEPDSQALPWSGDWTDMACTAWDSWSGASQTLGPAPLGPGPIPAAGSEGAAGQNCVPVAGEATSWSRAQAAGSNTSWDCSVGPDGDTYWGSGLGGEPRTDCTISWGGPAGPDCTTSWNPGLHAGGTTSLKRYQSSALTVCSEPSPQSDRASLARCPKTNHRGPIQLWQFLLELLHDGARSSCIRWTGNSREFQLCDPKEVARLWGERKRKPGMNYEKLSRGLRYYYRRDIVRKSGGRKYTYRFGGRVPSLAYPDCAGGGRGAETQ
The settings on record: protein: recombinant; tags: N-terminal GST; dsDNA, one strand shown. In a few lines: as §1

Another assay addresses CRX (Homo sapiens, UniProt O43186 1-299). Particulars: protein: recombinant; tags: N-terminal GST; dsDNA, one strand shown. The gist of the method: as §1
The target in the next assay is ETV1 (Homo sapiens, UniProt P50549 1-477). The settings on record: protein: recombinant; tags: N-terminal GST; dsDNA, one strand shown. In a few lines: as §1
Sequence of ETV1 (P50549 whole entry): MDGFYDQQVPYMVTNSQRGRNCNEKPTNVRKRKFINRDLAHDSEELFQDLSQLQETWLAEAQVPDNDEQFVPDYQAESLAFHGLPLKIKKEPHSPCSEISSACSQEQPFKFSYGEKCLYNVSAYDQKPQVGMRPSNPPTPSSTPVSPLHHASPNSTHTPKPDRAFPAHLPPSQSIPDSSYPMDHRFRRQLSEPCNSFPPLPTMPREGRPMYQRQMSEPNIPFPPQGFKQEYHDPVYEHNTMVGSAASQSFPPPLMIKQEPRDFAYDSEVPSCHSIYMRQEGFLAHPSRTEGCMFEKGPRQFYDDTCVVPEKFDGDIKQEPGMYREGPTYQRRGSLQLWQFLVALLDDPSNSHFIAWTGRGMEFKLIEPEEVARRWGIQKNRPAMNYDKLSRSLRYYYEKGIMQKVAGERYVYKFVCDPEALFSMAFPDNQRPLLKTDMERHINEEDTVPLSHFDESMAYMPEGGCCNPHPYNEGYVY
A further assay concerns the target T8, ERG (Homo sapiens, UniProt P11308 1-479).
T8 sequence: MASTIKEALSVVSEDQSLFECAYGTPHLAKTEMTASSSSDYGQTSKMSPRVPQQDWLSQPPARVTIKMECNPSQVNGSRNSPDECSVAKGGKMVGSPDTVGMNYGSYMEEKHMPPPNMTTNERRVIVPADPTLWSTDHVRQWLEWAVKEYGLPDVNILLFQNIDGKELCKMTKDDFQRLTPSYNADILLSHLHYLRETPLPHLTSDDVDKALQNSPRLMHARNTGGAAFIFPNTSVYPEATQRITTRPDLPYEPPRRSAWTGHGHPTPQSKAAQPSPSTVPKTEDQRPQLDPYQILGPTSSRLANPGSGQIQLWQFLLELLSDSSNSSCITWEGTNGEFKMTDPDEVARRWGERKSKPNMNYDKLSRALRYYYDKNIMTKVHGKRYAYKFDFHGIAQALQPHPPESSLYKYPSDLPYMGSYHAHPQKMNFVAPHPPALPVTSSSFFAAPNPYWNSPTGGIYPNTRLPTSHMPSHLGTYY
The settings on record: protein: recombinant; tags: N-terminal GST; dsDNA, one strand shown. In a few lines: as §1

For another assay, the target named is T9, FEV (Homo sapiens, UniProt Q99581 1-238).
T9 sequence: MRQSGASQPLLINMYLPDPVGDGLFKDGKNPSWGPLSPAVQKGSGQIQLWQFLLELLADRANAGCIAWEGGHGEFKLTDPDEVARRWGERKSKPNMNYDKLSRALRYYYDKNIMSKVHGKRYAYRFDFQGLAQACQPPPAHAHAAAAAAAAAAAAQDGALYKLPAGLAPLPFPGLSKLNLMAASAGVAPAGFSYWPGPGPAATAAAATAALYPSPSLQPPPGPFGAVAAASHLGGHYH
The settings on record: protein: recombinant; tags: N-terminal GST; dsDNA, one strand shown. The gist of the method:
as §1

In the next assay the target is T10, ELF3 (Homo sapiens, UniProt P78545 1-371).
T10 sequence: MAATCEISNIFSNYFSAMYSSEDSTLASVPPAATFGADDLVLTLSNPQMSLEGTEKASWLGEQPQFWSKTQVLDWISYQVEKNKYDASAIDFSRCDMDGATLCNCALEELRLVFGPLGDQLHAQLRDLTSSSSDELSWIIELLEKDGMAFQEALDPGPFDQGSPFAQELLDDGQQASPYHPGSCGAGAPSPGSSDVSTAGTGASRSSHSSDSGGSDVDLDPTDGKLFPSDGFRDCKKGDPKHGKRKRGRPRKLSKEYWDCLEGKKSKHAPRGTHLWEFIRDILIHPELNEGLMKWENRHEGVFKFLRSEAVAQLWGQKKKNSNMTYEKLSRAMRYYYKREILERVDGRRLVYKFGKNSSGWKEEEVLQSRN
The settings on record: protein: recombinant; tags: N-terminal GST; dsDNA, one strand shown. The gist of the method:
as §1

Sequence of HSF1 (Q00613 whole entry): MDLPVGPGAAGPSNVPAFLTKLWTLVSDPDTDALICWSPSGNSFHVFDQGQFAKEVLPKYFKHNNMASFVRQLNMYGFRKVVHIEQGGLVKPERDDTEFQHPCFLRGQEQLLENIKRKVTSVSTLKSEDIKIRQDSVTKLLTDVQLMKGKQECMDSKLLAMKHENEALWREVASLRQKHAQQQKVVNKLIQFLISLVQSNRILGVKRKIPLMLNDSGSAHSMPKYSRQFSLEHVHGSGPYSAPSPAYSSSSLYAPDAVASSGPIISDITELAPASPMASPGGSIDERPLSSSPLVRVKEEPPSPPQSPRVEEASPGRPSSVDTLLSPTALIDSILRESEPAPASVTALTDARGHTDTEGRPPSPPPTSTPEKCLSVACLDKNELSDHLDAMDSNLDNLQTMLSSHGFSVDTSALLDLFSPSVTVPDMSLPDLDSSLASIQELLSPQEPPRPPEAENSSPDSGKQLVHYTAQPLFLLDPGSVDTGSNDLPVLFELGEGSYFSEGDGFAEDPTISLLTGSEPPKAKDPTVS
Sequence of SPIB (Q01892 whole entry): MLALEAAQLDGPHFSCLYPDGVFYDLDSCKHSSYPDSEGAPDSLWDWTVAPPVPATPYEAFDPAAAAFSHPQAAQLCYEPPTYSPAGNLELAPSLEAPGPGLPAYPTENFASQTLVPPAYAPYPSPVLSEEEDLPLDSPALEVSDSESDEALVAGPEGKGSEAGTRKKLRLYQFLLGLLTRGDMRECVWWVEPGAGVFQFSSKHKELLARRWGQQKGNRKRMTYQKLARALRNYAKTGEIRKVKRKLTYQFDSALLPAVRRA
Sequence of ETV5 (P41161 whole entry): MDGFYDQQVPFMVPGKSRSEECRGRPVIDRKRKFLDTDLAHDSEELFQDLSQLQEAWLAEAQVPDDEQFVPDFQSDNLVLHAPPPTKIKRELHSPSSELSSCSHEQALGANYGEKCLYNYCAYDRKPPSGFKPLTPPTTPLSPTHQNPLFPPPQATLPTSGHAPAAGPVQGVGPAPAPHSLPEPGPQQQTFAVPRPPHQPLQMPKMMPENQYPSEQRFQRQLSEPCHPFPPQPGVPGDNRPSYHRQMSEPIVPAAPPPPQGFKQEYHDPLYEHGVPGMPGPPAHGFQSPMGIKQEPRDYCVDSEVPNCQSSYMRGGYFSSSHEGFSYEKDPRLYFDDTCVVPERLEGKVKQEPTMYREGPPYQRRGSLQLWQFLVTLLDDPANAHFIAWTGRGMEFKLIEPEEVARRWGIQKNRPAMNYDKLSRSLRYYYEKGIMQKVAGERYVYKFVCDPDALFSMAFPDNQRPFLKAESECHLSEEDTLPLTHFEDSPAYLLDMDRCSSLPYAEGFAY
Sequence of ELF1 (P32519 whole entry): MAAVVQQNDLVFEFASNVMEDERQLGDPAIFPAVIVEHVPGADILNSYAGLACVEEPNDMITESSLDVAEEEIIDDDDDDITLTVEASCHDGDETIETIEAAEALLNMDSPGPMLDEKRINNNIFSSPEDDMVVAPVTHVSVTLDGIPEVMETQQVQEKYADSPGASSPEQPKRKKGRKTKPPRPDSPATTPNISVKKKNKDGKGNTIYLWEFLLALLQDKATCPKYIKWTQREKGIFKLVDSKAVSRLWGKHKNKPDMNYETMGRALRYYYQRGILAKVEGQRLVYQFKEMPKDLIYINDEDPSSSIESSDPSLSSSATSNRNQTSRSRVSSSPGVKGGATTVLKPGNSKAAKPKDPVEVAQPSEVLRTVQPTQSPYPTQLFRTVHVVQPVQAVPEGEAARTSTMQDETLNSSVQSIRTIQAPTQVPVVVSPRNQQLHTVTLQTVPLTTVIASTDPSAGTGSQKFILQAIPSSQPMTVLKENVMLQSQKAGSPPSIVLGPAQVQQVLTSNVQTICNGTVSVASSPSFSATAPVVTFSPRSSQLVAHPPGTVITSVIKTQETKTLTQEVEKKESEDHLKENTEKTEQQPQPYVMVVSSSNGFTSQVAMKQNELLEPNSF
Sequence of CRX (O43186 whole entry): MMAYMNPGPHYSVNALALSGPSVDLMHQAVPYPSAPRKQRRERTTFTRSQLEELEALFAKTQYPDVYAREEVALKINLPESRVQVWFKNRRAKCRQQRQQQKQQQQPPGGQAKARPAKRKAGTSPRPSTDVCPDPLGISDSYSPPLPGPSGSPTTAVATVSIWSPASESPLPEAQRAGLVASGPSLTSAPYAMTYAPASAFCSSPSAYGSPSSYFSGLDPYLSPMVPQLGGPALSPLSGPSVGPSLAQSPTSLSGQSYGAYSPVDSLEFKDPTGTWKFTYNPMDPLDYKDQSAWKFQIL

On to CTGTAA, for which the binding signal with FLI1 is 1.06 fold enrichment (6-mer frequency, TF over GST control); with GABPA it was 1.07 fold enrichment (6-mer frequency, TF over GST control); with ELF1, 1.12 fold enrichment (6-mer frequency, TF over GST control); with EHF, 1.09 fold enrichment (6-mer frequency, TF over GST control); with SPI1 it was 1.11 fold enrichment (6-mer frequency, TF over GST control); with SPIB, 1.04 fold enrichment (6-mer frequency, TF over GST control). In addition, the binding signal in the assay with ELK3 was 1.24 fold enrichment (6-mer frequency, TF over GST control); in the assay with ETV5, 1.05 fold enrichment (6-mer frequency, TF over GST control); with HSF1, 1.09 fold enrichment (6-mer frequency, TF over GST control); with SPIC, 1.24 fold enrichment (6-mer frequency, TF over GST control); with ELF4, 1.06 fold enrichment (6-mer frequency, TF over GST control); in the assay with ELK4 it was 1.09 fold enrichment (6-mer frequency, TF over GST control). The binding signal in the assay with ETV2 was 1.21 fold enrichment (6-mer frequency, TF over GST control); with CRX, 1.25 fold enrichment (6-mer frequency, TF over GST control); with ETV1, 1 fold enrichment (6-mer frequency, TF over GST control).

As for GAAAAC, the binding signal is 1.04 fold enrichment (6-mer frequency, TF over GST control) with FLI1; 1.05 fold enrichment (6-mer frequency, TF over GST control) in the assay with GABPA; 1.09 fold enrichment (6-mer frequency, TF over GST control) with ERG; 1.06 fold enrichment (6-mer frequency, TF over GST control) with ELF1; 1.09 fold enrichment (6-mer frequency, TF over GST control) with EHF; 1.07 fold enrichment (6-mer frequency, TF over GST control) with SPI1. Moreover, the binding signal with SPIB is 1 fold enrichment (6-mer frequency, TF over GST control); with FEV, 1.08 fold enrichment (6-mer frequency, TF over GST control); in the assay with ETV5 it was 1.13 fold enrichment (6-mer frequency, TF over GST control); in the assay with HSF1, 1.08 fold enrichment (6-mer frequency, TF over GST control); with SPIC, 1.21 fold enrichment (6-mer frequency, TF over GST control); in the assay with ELF4 it was 1.12 fold enrichment (6-mer frequency, TF over GST control). In addition, the binding signal with ELK4 was 1.16 fold enrichment (6-mer frequency, TF over GST control); with ETV2, 1.04 fold enrichment (6-mer frequency, TF over GST control); with ELF3 it was 1.08 fold enrichment (6-mer frequency, TF over GST control); in the assay with ETV1, 1.13 fold enrichment (6-mer frequency, TF over GST control).
